In the library only some 1.8% were active in any assay of this set; here they are far more common.
Neddyl block – cullin neddylation inhibition; AID 651699; actives 0.58% (n = 360,000); TR-FRET cullin neddylation, biochemical; calls only at 25 µM; in the data active = inhibition above about 36%
UHRF1 binding – human UHRF1 methylated DNA binding inhibitors. Q96T88. UHRF1 binding to methylated oligo, TR-FRET. inhibition, % at 4.4 µM. actives 0.75% (n = 370,000);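 note: UHRF1 SRA domain binding a hemimethylated CpG hairpin DNA probe; 0% = median of test compound wells and 100% = reference inhibitor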
UBC13 inh – inhibitors of human UBC13 polyubiquitin chain formation | actives 0.47% (n = 330,000) | inhibition, % at 20 µM | TR-FRET; in the data active = inhibition above about 45%, passing the limit was not always enough
Target sequence (P61088 whole entry, looked up): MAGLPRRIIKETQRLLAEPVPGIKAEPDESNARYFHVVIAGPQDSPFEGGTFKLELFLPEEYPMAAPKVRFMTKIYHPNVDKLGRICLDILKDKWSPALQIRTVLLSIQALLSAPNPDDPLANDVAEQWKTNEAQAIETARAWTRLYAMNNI
MBD2 DNA inh – MBD2-methylated oligo binding inhibition; Q9UBB5; TR-FRET, MBD2 binding to methylated oligonucleotide; inhibition, % at 4.4 µM; actives 0.31% (n = 370,000); in the data active = inhibition above about 13%
Casp3 UBC13 ctr – caspase-3 inhibition (UBC13 counter-screen); shares compounds with UBC13 inh; Recombinant caspase-3, Caspase-Glo 3/7 luminescence, 60 min; inhibition, % at 20 µM; actives 4% (n = 1,400);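 active = mean inhibition across replicates above about 26%, limit read from the data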;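 note: plate controls were DMSO with caspase-3 for no effect and DMSO wells lacking enzyme for full effect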
Target sequence (P42574 whole entry, looked up): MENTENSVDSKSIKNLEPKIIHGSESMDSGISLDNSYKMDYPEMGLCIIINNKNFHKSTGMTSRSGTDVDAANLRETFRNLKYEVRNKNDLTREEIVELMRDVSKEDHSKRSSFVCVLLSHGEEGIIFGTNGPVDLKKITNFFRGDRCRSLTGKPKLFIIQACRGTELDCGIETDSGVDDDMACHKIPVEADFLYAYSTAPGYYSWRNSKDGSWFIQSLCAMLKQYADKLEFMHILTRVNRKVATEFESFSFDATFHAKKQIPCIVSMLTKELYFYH
UBC13 conf – human UBC13 polyubiquitin inhibition, confirmed; inhibition, % at 10 µM; actives 68% (n = 1,400); AID 488859; shares compounds with UBC13 inh; UBC13 polyubiquitination, TR-FRET, biochemical; in the data active = inhibition above about 45%
Neddyl inh conf – confirmation of human cullin neddylation inhibitors | calls only at 25 µM | TR-FRET cullin neddylation biochemical assay | actives 13% (n = 1,800) | shares compounds with Neddyl block; in the data active = inhibition above about 40%;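 note: neddylation substrate is the cullin 1 ring ligase complex with SKP2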
UHRF1 DNA bind – counter-screen for MBD2 inhibitors: human UHRF1 methylated DNA binding inhibitors; inhibition, % at 4.4 µM; actives 25% (n = 1,000); UHRF1 binding to methylated oligonucleotide, TR-FRET; shares compounds with MBD2 DNA inh;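 note: UHRF1 SRA domain binding a labeled hemimethylated CpG hairpin DNA; 0% = vehicle only and 100% = reference inhibitor with vehicle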
MBD2 DBD conf – MBD2-DBD methyl-DNA binding inhibition, TR-FRET confirmation; shares compounds with MBD2 DNA inh; TR-FRET MBD2-DBD binding to methylated oligonucleotide; inhibition, % at 4.4 µM; actives 26% (n = 1,000); in the data active = inhibition above about 14%
* hit, by the source's call; i = inactive; ? = inconclusive; . = no result given; + = active, no number; ! = a repeat was not active. Cut-off read from the data, not from the text of the source, unless noted: active = inhibition above about 21%; inactive = the rest.

SMILES | Neddyl block | UHRF1 binding | UBC13 inh | MBD2 DNA inh | Casp3 UBC13 ctr | UBC13 conf | Neddyl inh conf | others
Cc1cccc(N(C(=O)c2snc(C(N)=O)c2N)C(C(=O)NCC2CCCO2)c2cccs2)c1 (centres undefined) | + | -1 | 62* | -3 | 1 | 71* | i
COc1ccc(C(=O)NC(=S)NNC(=O)Cc2cccs2)cc1 | i | -1 | -21 | -2 | . | . | .
CCCc1nc2ccc(Cl)cn2c1Cc1ccccc1 | i | 23* | . | 18* | . | . | . | UHRF1 DNA bind=10;MBD2 DBD conf=5
CC(C)CC(=O)NC(=S)Nc1ccc(N2CCOCC2)c(Cl)c1 | i | 0 | 0 | 1 | . | . | .
CC(=O)Nc1ccc(S(=O)(=O)Nc2ccc3[nH]c(=O)[nH]c3c2)cc1 | i | 4 | -6 | 8 | . | . | .
COc1ccc(-c2cnc3ccccc3n2)cc1NC(=O)CNC(=O)c1ccccc1 | + | 0 | -1 | -3 | . | . | i
COc1cccc(-c2c(-c3cc(OC)cc(OC)c3)n(C)c3ccc(-c4ccc(OC)nc4)cc23)c1 | i | 1 | 46* | 2 | 3 | ? | .
CSc1cccc(NC(=S)N(Cc2ccc(C)cc2)Cc2cccnc2)c1 | i | -1 | -5 | -7 | . | . | .
Cc1ccc(S(=O)(=O)N(C)C)cc1NC(=O)COC(=O)CNC(=O)C12CC3CC(CC(C3)C1)C2 | i | 5 | -1 | 9 | . | . | .
COc1cc(NC(=S)NCCN2CCOCC2)cc(OC)c1OC | i | 2 | 61* | -3 | 4 | -5 | .
O=C1c2ccccc2NC2(CCCCC2)N1N=C1CCCCC1 | . | 3 | 10 | -1 | . | . | .
Cc1c(C(=O)Nc2ccc(S(=O)(=O)N(C)C3CCN(C)CC3)cc2)oc2ccccc12 | i | -7 | 56* | 2 | -2 | 34 | .
CCOC(=O)c1cc(-c2ccccc2)nc2ccc(C)cc12 | + | -2 | 54* | -1 | -1 | 38 | .
CCOc1cc(/C=C/C(=O)Nc2ccc(C(=O)NCCN(CC)CC)cc2)ccc1OCC(C)C | + | 1 | 78* | -1 | -2 | 96* | +
COc1ccccc1C1OCC(C)(C)CO1 | i | 16 | . | 2 | . | . | .
CCOc1cccc(CNCc2ccncc2)c1 | i | 2 | 3 | -3 | . | . | .
CCCOC(=O)C1=C(C)N(C)C(=O)NC1c1cc2c(cc1[N+](=O)[O-])OCO2 (centres undefined) | + | 8 | -18 | 10 | . | . | i
Cc1sc2nc(-c3cccnc3)[nH]c(=O)c2c1-c1ccccc1 | + | 2 | -14 | 6 | . | . | i
COc1ccccc1-c1sc2cc3c(cc2c1C#Cc1cncn1C)OCO3 | + | 1 | 45* | -4 | 0 | 38 | +
CCCCCCCCCCCCCCCC[n+]1ccccc1 | i | 4 | . | -2 | . | . | .
COC(=O)C1=C(C)N(Cc2ccccc2)C(=NCCc2c[nH]c3ccccc23)N[C@H]1c1cccc(F)c1 | i | 1 | 62* | 2 | 1 | 64* | .
O=C(CCCN1C(=O)/C(=C/c2ccccc2)SC1=S)Nc1ccc(C(=O)O)c(O)c1 | i | 0 | -13 | -5 | . | . | .
COc1cc2cc(CN(CCCN3CCOCC3)C(=O)Nc3ccccc3F)c(=O)[nH]c2cc1OC | + | 1 | 4 | 2 | . | . | i
CCc1ccccc1Nc1nc(N)nc(CSc2nnc3ccccn23)n1 | i | -1 | -16 | 3 | . | . | .
Cc1cc(=O)[nH]c2nnc(SCC(=O)N3CC(C)OC(C)C3)n12 (centres undefined) | i | 2 | 2 | 2 | . | . | .
SMILES | Neddyl block | UHRF1 binding | UBC13 inh | MBD2 DNA inh | Casp3 UBC13 ctr | UBC13 conf | Neddyl inh conf | others
COC(=O)C1=C(C)N(Cc2ccccc2)C(=NCc2ccccc2)N[C@H]1c1cccc(F)c1 | i | -1 | 67* | 2 | -4 | 18 | .
COc1cccc(CN2CCC2(C)C(=O)Nc2cccc(NS(C)(=O)=O)c2)c1OC (centres undefined) | i | -1 | . | -2 | . | . | .
O=C(NN1C(=O)c2ccc3c4c(ccc(c24)C1=O)CC3)c1ccc(Br)cc1 | + | 1 | 57* | 2 | -2 | 63* | i
Nc1c(C(=O)Nc2ccccc2)c2nc3ccccc3nc2n1CCCN1CCOCC1 | + | -4 | 64* | -4 | 4 | 54* | +
CCCC(=O)NC(=S)Nc1sc2c(c1C(N)=O)CCC2 | i | 5 | 6 | 6 | . | . | .
Cn1nc(C2CC2)cc1NC(=O)CC(CC(=O)O)c1ccccc1 (centres undefined) | i | 1 | -2 | 0 | . | . | .
O=C(CCCCn1c(=O)c2ccccc2n(Cc2ccccc2)c1=O)NC1CCN(Cc2ccccc2)CC1 | i | 27* | 94* | 13* | 1 | 108* | . | UHRF1 DNA bind=4;MBD2 DBD conf=2
COc1cc2nc(N3CCNCC3)nc(N)c2cc1OC | . | 14 | 107* | 14* | -1 | 118* | . | UHRF1 DNA bind=32*;MBD2 DBD conf=27*
Cc1cccc2cc(C#N)c(SCC(=O)NNC(=O)Cc3ccccc3)nc12 | i | -2 | -16 | -3 | . | . | .
O=C(/C=C/c1cccs1)N1CCC2(CC1)Oc1ccc(Cl)cc1C(=O)C21CC(c2cccnc2)=NO1 (centres undefined) | i | -2 | -3 | 16* | . | . | . | UHRF1 DNA bind=6;MBD2 DBD conf=2
COC(=O)[C@H](C(C)C)N(Cc1cn(CC2CCCCC2)nn1)S(=O)(=O)c1ccc(F)cc1Br | . | 19 | . | 17* | . | . | . | UHRF1 DNA bind=7;MBD2 DBD conf=7
CCOC(=O)C1CCCN(C(=O)c2cc3cc4ccc(OC)cc4nc3o2)C1 (centres undefined) | . | . | 0 | . | . | . | .
CCc1nc2ccccc2c(C(=O)OCc2nc3ccccc3c(=O)[nH]2)c1C | i | -1 | 62* | 3 | 1 | 58* | .
CC(C)OC(=O)/C(=C/c1cccnc1)NC(=O)c1ccccc1 | i | -2 | -2 | 2 | . | . | .
O=c1c(-c2ccccc2)n[nH]c2ccccc12 | i | 18 | -10 | 8 | . | . | .

Screening results (PubChem)
